Assay results as given in PubChem BioAssay.
Calls of active or inactive are those of the source.

Legend:
Albumin (Bos taurus) = Albumin (Bos taurus) (UniProt P02769); experiment: bovine serum albumin binders on microarray, profiling panel, artefact control for SMM control protein annotation, biochemical, small-molecule microarray, Alexa647 label, 635/667 nm fluorescence (AID 1118); conditions: BSA-A647 binding, fluorescence 635 nm, higher = more signal;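 further: score merges 667 nm emission intensity and signal-to-noise per printed compound spot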
[1] = small-molecule microarray binders of probe aXIP, primary screen, biochemical, NeuroSMM set, 635/667 nm fluorescence (AID 1119); conditions: higher = more signal, called active from +8 up or from −8 down;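 further: probe is the protein aXip251-270 applied at 1 µg/mL to compound-printed slides; binding of probe to printed compounds measured as 667 nm fluorescence plus signal to noise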
[2] = small-molecule binders of probe aNOTCH3, primary screen, biochemical, small-molecule microarray, 635/667 nm fluorescence (AID 1120); conditions: higher = more signal;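 further: probe is a biotin-tagged antibody raised against NOTCH3 rather than NOTCH3 protein; score merges spot fluorescence near 667 nm with spot signal to noise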
[3] = small-molecule binders of probe aNOTCH2, primary screen, biochemical, small-molecule microarray, 635/667 nm fluorescence (AID 1121); conditions: higher = more signal;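 further: score merges feature fluorescence read at 667 nm with its signal to noise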
[4] = target: Carbonic anhydrase 2 (Homo sapiens) (UniProt P00918); experiment: CAII small-molecule binders, profiling panel, biochemical, small-molecule microarray, Alexa647-labelled CAII (AID 1122); conditions: CAII-A647 binding fluorescence, higher = more signal
[5] = COS7 lysate on small-molecule microarray, probe aHis, 635 nm (AID 1123); conditions: COS7 cell lysate, fluorescence, higher = more signal;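 further: z-score combines 667nm fluorescence intensity with signal-to-noise per printed compound spot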
[6] = compound binding in COS7 lysate, probe aLAP1, primary screen, cell lysate, small-molecule microarray (AID 1124); conditions: probe aLAP1, fluorescence, higher = more signal;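 further: lysate comes from COS7 cells expressing LAP1 and is applied at 0.3 µg/mL; score merges spot fluorescence near 667 nm with signal-to-noise over triplicate slides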
Sam68 (KHDRBS1) = experiment: Sam68 small-molecule binders, primary screen, biochemical, small-molecule microarray, 635 nm fluorescence (AID 1125); conditions: small-molecule microarray binding, higher = more signal;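 further: score merges 667 nm channel intensity with signal to noise over triplicate slides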
[7] = tested on: Chordin-like protein 2 (CHRDL2); experiment: CHRDL2 small-molecule binders, primary screen, biochemical, small-molecule microarray, 635 nm fluorescence (AID 1126); conditions: small-molecule microarray binding, fluorescence 635 nm; higher = more signal;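 further: printed compound slides probed with Chrdl2 protein at 4 µg/mL for 1 h at 4 C; score merges 667 nm emission intensity with signal to noise over three replicate slides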
[8] = target: Concanavalin-A (Canavalia ensiformis) (UniProt P02866); experiment: ConA small-molecule binders, primary screen, artefact control for SMM control protein annotation, biochemical, small-molecule microarray, Alexa647 label, 635 nm (AID 1127); conditions: ConA-A647 binding fluorescence, higher = more signal;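 further: z combines 667 nm emission intensity with signal-to-noise across three replicate slides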
Sequence of Concanavalin-A (Canavalia ensiformis) (P02866 whole entry, looked up): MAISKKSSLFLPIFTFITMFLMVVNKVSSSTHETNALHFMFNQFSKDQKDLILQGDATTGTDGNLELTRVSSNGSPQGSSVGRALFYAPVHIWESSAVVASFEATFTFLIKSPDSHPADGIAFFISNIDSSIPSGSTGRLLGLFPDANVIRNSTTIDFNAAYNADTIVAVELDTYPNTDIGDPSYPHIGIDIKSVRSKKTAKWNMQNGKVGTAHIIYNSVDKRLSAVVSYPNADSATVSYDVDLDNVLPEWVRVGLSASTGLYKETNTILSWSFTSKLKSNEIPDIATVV

Sequence of Albumin (Bos taurus) (P02769 whole entry, looked up): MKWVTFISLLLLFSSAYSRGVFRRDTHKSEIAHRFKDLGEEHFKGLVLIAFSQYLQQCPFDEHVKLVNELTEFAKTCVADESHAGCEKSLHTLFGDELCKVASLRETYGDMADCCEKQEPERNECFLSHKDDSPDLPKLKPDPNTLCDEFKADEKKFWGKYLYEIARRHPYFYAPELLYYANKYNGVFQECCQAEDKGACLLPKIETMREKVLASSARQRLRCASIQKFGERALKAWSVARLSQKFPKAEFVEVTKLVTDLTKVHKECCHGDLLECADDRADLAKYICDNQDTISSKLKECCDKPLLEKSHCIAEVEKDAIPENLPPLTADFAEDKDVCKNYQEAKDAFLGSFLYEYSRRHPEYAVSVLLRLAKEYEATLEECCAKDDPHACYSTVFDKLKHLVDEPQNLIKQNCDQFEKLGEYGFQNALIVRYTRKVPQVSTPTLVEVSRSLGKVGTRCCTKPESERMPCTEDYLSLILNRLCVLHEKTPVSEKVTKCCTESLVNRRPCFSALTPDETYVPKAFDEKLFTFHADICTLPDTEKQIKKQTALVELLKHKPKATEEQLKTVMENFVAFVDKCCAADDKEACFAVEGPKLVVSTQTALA

Compound	composite z-score (Albumin (Bos taurus))	composite Z-score [1]	composite z-score [2]	composite z-score [3]	composite z-score [4]	composite z-score [5]	composite z-score [6]	composite z-score (Sam68 (KHDRBS1))	composite z-score [7]	composite z-score [8]
COCCn1c(C(=O)N2CCCC2)cc2c1C[C@H]1CN(C(=O)c3ccccc3)[C@@](Cc3ccc(OC)cc3)(C(=O)OC)[C@@H]21	1.11	0.433 (inactive)	0.512	0.384	0.868	2.11	1.11	0.424	-0.975	1.05
C=C(CCCC)C(=O)CC[C@@H](OC(=O)c1ccccc1-c1ccccc1C(=O)O)c1ccc(CO)o1	0.26	-0.27 (inactive)	0.135	-0.0028	0.549	0.413	0.941	1.18	0.593	0.786
C=C(CCCC)/C(=C/C[C@@H](OC(=O)c1ccncc1)c1ccc(CO)o1)c1cc(C(=O)OC)ccc1OC	0.662	0.421 (inactive)	0.0897	-0.0349	0.709	1.46	0.924	1.3	0.422	1.15
CC1(C)C(=O)C(c2ccccc2)=C2CN3C(=O)N(CCc4ccccc4)C(=O)C3(Cc3ccccc3)C=C21 (stereo not given)	0.775	0.274 (inactive)	0.351	0.121	0.644	1.16	-0.0857	0.516	-0.888	0.444
COC(=O)[C@@]1(Cc2ccc(F)cc2)[C@H]2c3cc(C(=O)N(C)C)n(Cc4ccccn4)c3C[C@H]2CN1C(=O)c1ccccc1	0.979	-0.91 (inactive)	1.15	-0.168	0.908	2.46	1.08	1.19	-0.552	0.481
CC(c1ccccc1)C(O)C1C=CC2C(=O)N(c3ccccc3)C(=O)C2N1Nc1ccccc1F (stereo not given)	0.687	0.0197 (inactive)	0.0522	-0.0483	0.697	2.21	0.504	1.17	-0.474	0.77
COC(=O)c1c(CC[C@@H](CO)NC(=O)Nc2ncn[nH]2)oc(C(=O)Cc2ccccc2)c1C(=O)OC	-0.145	1 (inactive)	0.158	-0.12	0.768	3.22	0.705	0.885	1.08	1.16
COCC1C2CC[C@H]3C(OCc4ccc(F)cc4C(F)(F)F)OC[C@]4(C)[C@H]3C2=C(CN4C(=O)OC(C)(C)C)[C@H](C)C1COC (stereo not given in full)	1.05	0.973 (inactive)	0.202	0.214	0.698	3.39	0.63	1.2	-1.12	1.13
Cc1ccc(S[C@]2(C(=O)NCCCN(C)C)CC(=O)N(Cc3ccccc3)[C@@H]2c2ccc(CO)cc2)cc1	-0.173	-0.72 (inactive)	-0.279	0.027	0.621	0.018	0.973	-0.145	-0.85	-0.785
COc1cc(NN2C(C(O)c3ccccc3)C=CC3C(=O)N(c4ccccc4)C(=O)C32)cc(OC)c1OC (stereo not given)	0.923	0.153 (inactive)	0.569	-0.124	0.831	3.3	0.263	1.31	-0.0912	0.919
[N-]=[N+]=NCc1ccccc1C[C@]1(C(=O)NCC(O)CO)COC(c2ccc(OCCCO)cc2)=N1 (stereo not given in full)	1.03	0.621 (inactive)	0.0566	0.446	0.8	3.3	1.38	1.12	-1.37	0.954
Cc1ccc(S(=O)(=O)N2CC(C(=O)O)=CCC2c2ccccc2)cc1 (stereo not given)	0.465	0.0578 (inactive)	-0.287	-0.106	0.881	1.21	0.671	0.503	-1.74	0.0782
COC(=O)[C@@]1(Cc2ccccc2)[C@H]2c3cc(C(=O)N(C)C)n(Cc4ccccc4)c3C[C@H]2CN1C(=O)c1ccccc1	0.75	0.047 (inactive)	0.184	-0.0895	0.749	1.41	-0.469	-0.0506	-0.539	0.919
CC(C)(C)OC(=O)CC[C@@]1(C(N)=O)N=C(c2ccc(OCCCO)cc2)O[C@@H]1c1ccccc1N=[N+]=[N-]	0.501	0.005 (inactive)	0.191	-0.0241	0.616	2.08	-0.293	1.07	-0.409	1.13
CCCCCCC#C[Si](O[C@H](c1ccccc1)c1cn([C@H](C)c2ccccc2)nn1)(C(C)C)C(C)C	0.672	0.282 (inactive)	0.155	-0.0843	-0.0858	0.19	-0.164	0.729	0.267	0.809
CC(=O)NCCCC[C@@H]1NC(=O)[C@@H]2C[C@H](C(=O)NCCCCCC[N+](C)(C)C)[C@H](c3cccc(OCCO)c3)N2C1=O	-0.384	0.13 (inactive)	0.163	-0.0896	0.675	1.53	0.348	1.22	1.13	1.09
